HepG2 viability: kills HepG2 cells in TGF-b inhibitor counter-screen | HepG2 CAGA-GFP viability, ATP luminescence, 18 h | Potency, µM (top dose mostly 46.1 µM), without a hit: at the top dose activity change, negative = cytotoxicity, hits mostly cytotoxic | 0.76% of 410,000 active | AID 588856
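CellTiter-Glo luminescence gave cytotoxicity after 18 hours at 37 degrees C. The cells were HepG2 CAGA-GFP in 1% FBS DMEM, stimulated with 500 pg/mL TGF-beta after compound addition. %Activity was normalised to no-cell wells (complete cell-killing) and DMSO (no toxicity), and curves were fitted and classified.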
HT1080 IDH1KD tx: toxicity to HT-1080 IDH1 knockdown cells (counter line) | HT-1080 IDH1 knockdown viability, ATP luminescence, 48 h | Potency, µM (highest dose often 46.1 µM), without a hit: at the highest dose activity, negative = toxicity, hits mostly cytotoxic | 2% of 360,000 active | AID 686971;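 note: 0% = DMSO wells and -100% = cell-free medium wells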
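Luminescent ATP read-out (CellTiter-Glo, 10 min at room temperature) after 48 h compound exposure at 37 °C gave viability of IDH1-knockdown HT-1080 cells. Activity was normalised to DMSO and cell-free wells, then fitted as concentration-response curves.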
DT40 TDP1 CPT: growth inhibition of DT40 Tdp1-/-;hTDP1 cells with camptothecin (screen for TDP1 inhibitors). chicken DT40 Tdp1-/-;hTDP1 cells + 20 nM CPT, ATP luminescence, 48 h. Potency, µM (highest dose often 46.2 µM), inactives show top-dose activity change, negative = growth inhibition, actives largely listed as inhibitors. 12% of 420,000 active. AID 686979; note: % is set by controls: 0 for no effect and ±100 for the full control effect; nearly all actives have a fitted effect of over 55% in size
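Cell growth measured by CellTiter-Glo luminescence after a minimum 48 h, 37 C compound exposure with 20 nM CPT in Tdp1-knockout DT40 cells stably expressing hTDP1, seeded 400/well; qHTS titration format.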
TGFb SMAD3 inh: inhibitors of TGF-b signaling. HepG2 CAGA-GFP TGF-b/SMAD3 reporter, GFP fluorescence, 18 h; TGF-beta stimulated, 500 pg/mL final. 1.2% of 410,000 active. Potency, µM (top dose mostly 46.1 µM), without a hit: top-dose activity, negative = inhibition, actives largely listed as inhibitors. AID 588855; note: % is set by controls: 0 for no effect and ±100 for the full control effect; nearly all actives have a fitted effect of over 65% in size
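HEPG2 CAGA-GFP reporter cells (1000/well, DMEM with 1% FBS) received compounds, then recombinant TGF-beta at 500 pg/mL final for 18 hours at 37 degrees C. Per-cell GFP summed per well was normalised to unstimulated and stimulated DMSO controls before curve fitting.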
HT1080-NT tox: kills 2HG-producing HT-1080-NT fibrosarcoma cells | Potency, µM (titrated, usually from 46.1 µM), for the others: at the top dose activity, negative = less viability, hits mostly cytotoxic | AID 686970 | 1.6% of 360,000 active | HT-1080-NT fibrosarcoma viability, CellTiter-Glo ATP luminescence, 48 h;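 note: NT is the 2HG producing partner of a matched IDH1 knockdown line; 0% = DMSO-treated cells and -100% = media-only wells without cells; nearly all actives have a fitted effect of over 55% in size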
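HT-1080-NT fibrosarcoma cells (2HG-overproducing), 750 cells/well in RPMI with 5% FBS, dosed after 2 h and incubated 48 h at 37C. CellTiter-Glo luminescence normalized to DMSO and no-cell wells; concentration-response curves fitted and classed.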
TDP1 cell noCPT: qHTS for Inhibitors of human tyrosyl-DNA phosphodiesterase 1 (TDP1): qHTS in cells in absence of CPT | DT40 Tdp1-/- hTDP1 cells, no CPT, ATP luminescence, 48 h | Potency, µM (series often up to 46.2 µM), for the others: at the highest dose activity change, negative = growth inhibition, most hits filed as inhibitors | 15% of 420,000 active; note: % is set by controls: 0 for no effect and ±100 for the full control effect; nearly all actives have a fitted effect of over 55% in size
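A cellular qHTS used chicken DT40 cells lacking endogenous Tdp1 but carrying stably transfected human TDP1. Compounds were applied without camptothecin, and cell growth kinetics were judged by ATP-dependent luminescence after ≥48 hr.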
Active calls of the source: *; ? = inconclusive; nt = no result shown; ! = not confirmed by another sample; [ ] = another dose, or the depositor's remark. Compounds with a hit are over-represented: about 17% of the library has one in this group of screens. Calls come from the whole dose curve; as a rule, active = well fitted curve in the direction sought with a large enough effect; inconclusive = small, poorly fitted or top-dose-only effect, or another doubt; inactive = no such curve, though single readings can be large; an effect the other way counts as inactive or inconclusive. Potency is the fitted concentration of half-maximal effect.

SMILES	HepG2 viability	HT1080 IDH1KD tx	DT40 TDP1 CPT	TGFb SMAD3 inh	HT1080-NT tox	TDP1 cell noCPT
O=C(CSc1ccccc1C(=O)NCc1ccccc1)NC1CCCCCCC1	1%	1%	?	4%	5%	?
O=C1CN2CCC1C/C2=C\c1ccnc2c(Cl)cccc12 (centres undefined)	-13%	4%	?	6%	6%	?
CC(=O)Nc1ccc(S(=O)(=O)N(Cc2cccnc2)Cc2cc3ccc(C)cc3[nH]c2=O)cc1	-18%	0%	?	18%	-4%	15µM*
CC(C)CNC(=O)c1coc(=O)c(Br)c1	-89%	11µM*	0.41µM*	14µM*	?	0.82µM*
C/C(=N\Nc1nc(Cl)c(Cl)cc1Cl)c1ccc(S(=O)(=O)NCc2ccco2)cc1	-12%	-29%	?	?	-2%	21µM*
COc1cc(S(=O)(=O)N2CCOCC2)cc(C(=O)c2nccn2C)c1OC	4%	8%[9.24 µM]	-3%	-7%	8%	-2%
CNC(=S)N(CCc1c(C)[nH]c2ccc(C)cc12)Cc1ccc(OC)c(OC)c1	-29%	-17%	?	?	-13%	?
COc1ccc(CNC(=O)C2CCCN2)cc1OC (centres undefined)	0%	21%	-3%	-4%	5%	-18%
CC(C)(C)C(=O)N(Cc1ccc(Cl)cc1)c1cnccn1	-14%	-3%	?	-17%	-1%	12µM*
COc1ccc(CN2CCOCCOCCN(Cc3ccc(OC)cc3)CCOCCOCC2)cc1	-13%	-18%	?	-8%	-24%	29µM*
CCOC(=O)c1[nH]c2ccccc2c1NC(=O)c1ccc(Br)cc1	-9%	nt	-22%	-3%	nt	-23%
CCC(C)(C)NC(=O)C(c1ccc(OC)cc1)N(Cc1cccs1)C(=O)CCC(=O)Nc1cc(C)on1 (centres undefined)	-6%	-22%	18µM*	0%	-6%	?
CC(=O)N(CC(=O)Nc1sc(C)c(C)c1C(N)=O)Cc1ccccc1	-4%	15%	?	4%	18%	?
COc1cccc(C(=O)Nc2nnc(S(=O)(=O)N3CCCc4ccccc43)s2)c1	-50%	nt	?	?	nt	?
O=C(N/N=C/c1ccc(O)cc1)c1cc(-c2ccc3c(c2)OCO3)n[nH]1	-39%	?	-26%	0%	?	-27%
COC(=O)c1ccccc1COc1cccn2c(N(C)C(=O)CCC3CCCC3)c(C)nc12	-38%	-19%	?	-14%	-15%	?
O=C(NC(Cc1ccccc1)C(=O)N1CCN(c2ccc(F)cc2)CC1)c1ccccc1 (centres undefined)	-7%	0%	?	1%	3%	26µM*
CC(C)=CCc1c(-c2ccc(O)cc2O)oc2c3c(cc(O)c2c1=O)OC(C)(C)C=C3	-100%	-28%	21µM*	?	?	?
O=C(O)C1(Cc2nc3ccccc3[nH]2)CCCC1	-13%	15%	?	-16%	-7%	-9%
C=CCN1C(c2ccc(Br)cc2)=CS/C1=C(/C#N)c1nnc(N2CCOCC2)n1-c1ccccc1	-2%	-13%	7.3µM*	-25%	-12%	8.2µM*
CC(=O)c1ccc(Oc2cc(C)nc(NCc3ccccc3)n2)cc1	-14%	5%	21µM*	-7%	-2%	21µM*
O=C(Cc1ccccc1[N+](=O)[O-])NCC(=O)c1ccc2c(c1)OCO2	9%	12%	-3%	13%	9%	-12%
COc1ccc(S(=O)(=O)N2CCCC2CNC(=O)C(=O)NCc2ccccc2Cl)cc1 (centres undefined)	8%	-22%	?	30%	-20%	23µM*
CC1(C(=O)NCc2ccc(Cl)cc2)CCN1C(=O)Cc1ccc(Cl)cc1Cl (centres undefined)	-22%	-17%	18µM*	-24%	-15%	?
COc1cc(/C=C2/SC(=S)N(CCC(=O)Nc3cccnc3)C2=O)cc(OC)c1OC	-1%	1%	?	5%	9%	?
SMILES	HepG2 viability	HT1080 IDH1KD tx	DT40 TDP1 CPT	TGFb SMAD3 inh	HT1080-NT tox	TDP1 cell noCPT
S=C(Nc1cccc2ccccc12)NC1CCCCC1	-7%	-10%	?	-5%	5%	16µM*
C=CCN(CC=C)C(=S)Nc1ccccc1	-19%	1%	-25%	-12%	10%	2%
Nc1cc(=O)[nH]c(=O)n1CCc1ccccc1	3%	0%	-4%	-9%	0%	20%
COCCNC(=O)C1(C)CCCN(C(=O)c2ccc(C(=O)OC)cc2)C1 (centres undefined)	2%	18%	0%	12%	0%	-2%
NC(=S)NNc1cccc2cccnc12	-34%	?	6.5µM*	?	?	12µM*
CCOc1ccc(NC(=O)c2ccc(-c3cccc(Cl)c3C)o2)cc1	2%	nt	?	35%	nt	?
CCC1CN(C(=O)NCc2ccc(F)cc2)c2ccccc2O1 (centres undefined)	13%	8%	?	16%	0%	?
COC(=O)c1c(N)[nH]c(C(=O)c2ccccc2)c1-c1ccccc1Br	nt	3%	?	nt	5%	16µM*
Cc1cccc(/C(N)=N/OC(=O)N2c3ccccc3Sc3ccccc32)c1	-38%	-12%	?	8%	-17%	21µM*
CCOC(=O)c1ccc(NC(=S)N(CCCN2CCCCC2)Cc2ccco2)cc1	-26%	?	-10%	0.63µM*	?	?
CCC(=O)N1N=C(c2ccccc2)CC1c1ccccc1 (centres undefined)	-1%	3%	-2%	32%	-1%	-17%
O=C(O)COc1cccc(-c2ocnc2-c2nc(-c3ccccc3)c(-c3ccccc3)o2)c1	nt	nt	-3%	nt	nt	2%
CC1CCN(S(=O)(=O)c2ccc(Oc3ccc([N+](=O)[O-])cc3)cc2)CC1	-18%	5%	16µM*	?	?	16µM*
CC(=O)O[C@H]1CC(C)(C)C(=C=C/C(C)=C/C=C/C(C)=C/C=C/C=C(C)/C=C/C=C(\C)C(=O)C[C@@]23O[C@]2(C)C[C@@H](O)CC3(C)C)[C@](C)(O)C1	-41%	-19%	26µM*	?	-9%	?
COc1ccc(NC(=O)C2(C)Cc3c(-c4cccc(C(N)=O)c4)ccnc3O2)cn1 (centres undefined)	-4%	4.6µM*	3.7µM*	4%	?	2.3µM*
